# Compounds with a hit are over-represented: about 1.6% of the library has one in this group of screens.
# KCNQ2 enhance: enhances the rat KCNQ2 potassium channel; O88943; CHO-K1 KCNQ2, FluxOR thallium flux fluorescence; active compounds read high; B-score at 10 µM; 310,000 compounds, 0.54% hits; AID 2239;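 active means fluorescence ratio B-score at least 3 SD of library B-scores, with initial fluorescence B-score within 3 of them, cut at about 5.3 in these data; same plate scores as AID 2156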;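 further: B-score of peak minus minimum over baseline fluorescence ratio after K+ and Tl+ stimulus; positive B-score means potentiation of KCNQ2 with more thallium influx and brighter signal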
# Target sequence (O88943 whole entry, looked up): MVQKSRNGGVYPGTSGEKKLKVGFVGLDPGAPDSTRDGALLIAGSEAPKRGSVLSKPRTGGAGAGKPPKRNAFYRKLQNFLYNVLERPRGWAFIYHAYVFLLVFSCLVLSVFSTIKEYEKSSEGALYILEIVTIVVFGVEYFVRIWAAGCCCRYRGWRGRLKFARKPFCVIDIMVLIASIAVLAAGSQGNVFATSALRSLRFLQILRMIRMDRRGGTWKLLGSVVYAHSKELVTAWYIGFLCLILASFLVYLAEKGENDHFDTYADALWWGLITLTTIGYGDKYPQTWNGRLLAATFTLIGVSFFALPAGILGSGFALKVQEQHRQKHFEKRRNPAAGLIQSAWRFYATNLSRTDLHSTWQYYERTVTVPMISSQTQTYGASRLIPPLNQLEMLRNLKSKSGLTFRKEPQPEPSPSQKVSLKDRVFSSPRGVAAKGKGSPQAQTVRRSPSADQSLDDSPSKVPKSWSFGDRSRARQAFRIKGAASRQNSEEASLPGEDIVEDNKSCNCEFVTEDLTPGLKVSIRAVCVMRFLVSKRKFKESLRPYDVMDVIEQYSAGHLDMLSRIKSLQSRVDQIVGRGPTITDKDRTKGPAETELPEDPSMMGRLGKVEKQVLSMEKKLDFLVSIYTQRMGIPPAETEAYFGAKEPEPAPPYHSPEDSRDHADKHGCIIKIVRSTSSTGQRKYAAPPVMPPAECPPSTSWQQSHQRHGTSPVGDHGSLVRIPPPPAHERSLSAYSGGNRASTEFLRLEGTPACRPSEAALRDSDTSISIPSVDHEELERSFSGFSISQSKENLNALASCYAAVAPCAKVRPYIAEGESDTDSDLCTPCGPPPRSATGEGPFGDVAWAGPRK
# KCNQ2 block: inhibitors of rat KCNQ2 potassium channel | AID 2156 | 310,000 compounds, 1.1% hits | B-score at 10 µM | CHO-K1 KCNQ2, FluxOR thallium flux, 20 min; active compounds read low | O88943;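 active means fluorescence ratio B-score at most minus 3 library SDs, with starting brightness B-score within 2 library SDs, cut at about -5.5 in these data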
# Kir21 confirm: confirmation of mouse Kir2.1 potassium channel inhibitors. shares compounds with KCNQ2 enhance. Kir2.1-expressing cells, FluxOR thallium flux fluorescence; active compounds read low. Tl flux remaining, % of negative control (active compounds read low), % at 10 µM. 2,300 compounds, 41% hits;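 active means Primary-screen hit whose thallium flux fell at least 3 control SD below untreated wells in both duplicates, with normal baseline fluorescence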;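 further: 0% = blank wells without stimulus and 100% = stimulated no-compound controls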
# HEK293 ctr: alters thallium flux in parental HEK293 cells, Kir2.1 counter-screen | AID 2105 | FluxOR thallium flux fluorescence; 0% = unstimulated blank wells | shares compounds with KCNQ2 enhance | FluxOR signal as % of negative control (100 = no effect), % at 10 µM | 2,300 compounds, 19% hits;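 active means dye signal at least 3 control SD above or below untreated wells in both duplicates, raw fluorescence within 3, either direction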;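 further: percent is based on the flux ratio of peak minus minimum fluorescence over baseline F0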
# CHO-K1 ctr: alters thallium flux in parental CHO-K1 cells, KCNQ2 counter-screen | shares compounds with KCNQ2 enhance | FluxOR thallium flux fluorescence; zero = vehicle mean+3SD, 100% = vehicle-minus-blank window | 1,200 compounds, 43% hits | AID 2282 | activity increase over 3SD of controls, % at 10 µM;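 active means signal rise of at least 3 SD above the untreated control mean, in both duplicate wells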;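 further: counter screen of KCNQ2 potentiator hits so any rise reflects channel-independent effects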
# KCNQ1 sel pot: tests whether KCNQ2 potentiators also act on human KCNQ1 | shares compounds with KCNQ2 enhance | CHO KCNQ1 stable, FluxOR thallium flux fluorescence; beyond 3SD, as % of vehicle-control signal | activation over 3SD threshold, % at 10 µM | 1,200 compounds, 28% hits;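 active means fluorescence ratio rise of at least 3 SD of vehicle wells above their mean, in both replicate wells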;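 further: 0% = vehicle mean plus 3 SD and 100% = vehicle minus unstimulated blank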
# KCNQ2 pot confirm: confirmation of rat KCNQ2 potassium channel potentiators; shares compounds with KCNQ2 enhance; CHO-KCNQ2 cells, FluxOR thallium flux fluorescence; potentiation, less the hit threshold, % at 10 µM; 1,200 compounds, 68% hits;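 active means fluorescence ratio rising 3 SD or more over the vehicle control mean in both replicates, plus primary screen hit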;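 further: peak minus minimum thallium fluorescence divided by baseline after K/Tl stimulus; 0% = vehicle mean plus 3 SD and 100% = vehicle minus unstimulated blank difference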
# Kir21 spec: mouse Kir2.1 off-target activity of KCNQ2 potentiators | 1,200 compounds, 2% hits | shares compounds with KCNQ2 enhance | activity over 3SD threshold, % at 10 µM | HEK293 Kir2.1, FluxOR thallium flux fluorescence;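 active means fluorescence ratio rise of at least 3 SD above the vehicle-control mean, seen in both replicates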;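 further: 0% = vehicle mean plus 3 SD and 100% = vehicle minus no-stimulus blank window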
# KCNQ2 W236L MoA: potentiates the retigabine-insensitive rat KCNQ2 W236L mutant channel; current increase over 3SD of negative controls (%), active compounds read high, % at 25 µM; shares compounds with KCNQ2 enhance; 940 compounds, 10% hits; CHO KCNQ2-W236L, automated patch clamp current;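 active means current increase at least 3 SD of the untreated controls above them in both duplicate recordings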
# The depositor's hits bear a star; i = inactive; . = not tested or not shown.
SMILES,KCNQ2 enhance,KCNQ2 block,Kir21 confirm,HEK293 ctr,others
Nc1nc(CN2CCN(c3ccccn3)CC2)nc(Nc2ccc(Cl)cc2)n1,1.8,i,.,.,
Cc1ccc(CCNC(=O)c2cc(S(=O)(=O)N3CCCC3)cn2C)cc1,.,i,.,.,
CCOc1ccc(CC(=O)Nc2ccc(S(=O)(=O)N3CCCC3)cc2)cc1,.,i,.,.,
CC(=O)Nc1cccc(OCC(=O)NC(C)c2ccc3ccccc3c2)c1 (configuration not stated),2.5,i,56%*,i,
O=C(NCc1ccc2c(c1)OCO2)c1cc(-c2ccccc2)nn1CC1CC(c2cccnc2)=NO1 (configuration not stated),0.41,i,.,.,
O=C(/C=C/c1c(F)cccc1Cl)NCCCN1CCOCC1,.,i,.,.,
COc1ccc(C(CNC(=O)C(=O)NC2CCCC2)N2CCN(C)CC2)cc1 (configuration not stated),0.7,i,.,.,
O=C1CC(N2CCSCC2)C(=O)N1CCc1ccccc1 (configuration not stated),1.1,i,.,.,
CCCOP(=O)(OCCC)C(Nc1ccc(C(=O)O)cc1)c1ccccc1 (configuration not stated),0.14,i,.,.,
CC1c2ccsc2CCN1S(=O)(=O)c1cccs1 (configuration not stated),.,i,57%*,i,
Cc1ccc(NC(=O)C2CCCN(S(=O)(=O)c3ccc4[nH]c(=O)ccc4c3)C2)c(C)c1 (configuration not stated),.,i,.,.,
O=C(COC(=O)C1=COCCO1)NCc1ccc(Cl)cc1,0.55,i,.,.,
Cc1cc2ccccc2n1CCNC(=O)Cc1ccccc1,.,i,.,.,
Cc1c(C(=O)N(C)Cc2ccccc2)oc2c(Cl)cccc12,.,i,.,.,
O=C(CNC(=O)c1ccc(F)cc1)Nc1ccccc1C(F)(F)F,0.04,i,.,.,
CCc1ccc(S(=O)(=O)NC(=S)NC2CCCCC2)cc1,8.9*,i,i,302%*,CHO-K1 ctr=-18;KCNQ1 sel pot=-18;KCNQ2 pot confirm=52*;Kir21 spec=-28;KCNQ2 W236L MoA=i
C=CCOc1ccc(C(c2c(O)nc(SC)[nH]c2=O)c2c(O)nc(SC)[nH]c2=O)cc1,1.3,i,.,.,
CCOc1ccc(CN(C)CC(O)COC(c2ccc(OC)cc2)c2ccc(OC)cc2)cc1 (configuration not stated),.,i,58%*,i,
Cc1sc2nc(C(C)C)nc(SCC(=O)NCc3ccco3)c2c1C,4.6,i,i,218%*,
O=C(NCc1ccco1)c1ccccc1-c1ccc(C(F)(F)F)cc1,6.1*,i,i,i,CHO-K1 ctr=-8;KCNQ1 sel pot=23*;KCNQ2 pot confirm=1.0*;Kir21 spec=-39;KCNQ2 W236L MoA=i
N#C/C(=N\Nc1ccc(Cl)c(Cl)c1)C(=O)C1CC1,6.6*,i,i,i,CHO-K1 ctr=13*;KCNQ1 sel pot=-11;KCNQ2 pot confirm=-1;Kir21 spec=-34;KCNQ2 W236L MoA=i
COc1ccccc1CNC(=O)COC(=O)CSc1ccc(Cl)cc1,.,i,.,.,
O=C(Cn1ncc2c3ccccc3n(Cc3cccc(Cl)c3)c2c1=O)NCC1CCCO1 (configuration not stated),8.2*,i,i,i,CHO-K1 ctr=69*;KCNQ1 sel pot=-27;KCNQ2 pot confirm=2.4*;Kir21 spec=-16;KCNQ2 W236L MoA=i
CCN(CC)CCNCc1cc(Cl)c(OCC(=O)Nc2ccccc2)c(OC)c1,0.64,i,.,.,
CCCC(CCC)C(=O)Nc1ccc2c(c1)N(C(=O)CCN1CCN(C)CC1)c1ccccc1CC2,0.81,i,.,.,
CCCOc1ccc(C(=O)NNC(=S)NC(C)=O)cc1,0.83,i,.,.,
Cc1cc(C)c(C)c(S(=O)(=O)NCC(=O)NCC2CCCCC2)c1C,.,i,.,.,

# Screening data deposited in PubChem BioAssay by Johns Hopkins Ion Channel Center.
